# Rows were chosen to be rich in hits. Some 0.71% of all compounds tested hit in one or more screens of this group.
# TRb SRC2 PPI: disrupts binding of human TR beta to SRC2. TRbeta-SRC2 peptide binding, fluorescence polarization; receptor liganded with 1 µM T3. Potency, µM (doses to about 106 µM), without a hit: top-dose activity change, negative = inhibition, usual class: inhibitors. 280,000 tested, 0.065% active;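 further: potency means the concentration at half of the fitted maximal effect; plate controls were bound peptide for no effect and peptide without receptor for full effect; nearly all actives have a fitted effect of over 50% in size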
#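 Each compound concentration gave % activity, normalized to unbound and bound Texas Red SRC2 controls, from polarization read after 5 hr ambient incubation with T3-loaded human TRb LBD.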
# CBFb-RUNX1 inh: inhibitors of human CBF-beta and RUNX1 interaction. AID 1477. 230,000 tested, under 10 active. Potency, µM (doses to about 59.8 µM), for the others: top-dose activity, negative = inhibition, actives largely listed as inhibitors. AlphaScreen CBFb-His/RUNX1-biotin binding, biochemical; further: % of control where 0% means no effect
#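 AlphaScreen proximity signal reports loss of binding between His-tagged CBF-beta and biotin-labelled RUNX1, each at 30 nM. Proteins are pre-associated for 20 minutes, compounds added for 15 minutes, then beads for 90 minutes, all at ambient temperature.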
# RGS12 GoLoco inh: RGS12 GoLoco-Gai1 interaction inhibition; Gai1:RGS12 GoLoco peptide FP, rhodamine, 10 min; Potency, µM (series often up to 61.6 µM), for inactives: top-dose activity, negative = inhibition, most hits filed as inhibitors; 230,000 tested, 0.44% active; AID 880; active means well fitted inhibition curve with a large enough effect, not every such curve was filed as active; inactive means no such curve, though single readings can be large or run the other way; further: potency means the concentration at half of the fitted maximal effect; on the % scale 0 is the no-effect control and ±100 the full control effect; nearly all actives have a fitted effect of over 30% in size
# Target sequence (P63096 whole entry, looked up): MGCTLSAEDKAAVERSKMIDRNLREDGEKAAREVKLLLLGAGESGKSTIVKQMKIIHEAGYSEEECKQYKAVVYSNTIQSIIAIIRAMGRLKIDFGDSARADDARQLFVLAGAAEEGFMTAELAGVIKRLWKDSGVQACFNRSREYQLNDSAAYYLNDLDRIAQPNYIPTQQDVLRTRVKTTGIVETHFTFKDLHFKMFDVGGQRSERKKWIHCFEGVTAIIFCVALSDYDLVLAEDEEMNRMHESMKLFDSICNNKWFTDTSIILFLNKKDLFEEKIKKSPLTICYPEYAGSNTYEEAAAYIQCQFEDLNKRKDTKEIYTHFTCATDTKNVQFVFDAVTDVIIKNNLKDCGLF
# Epigenetic reg: regulators of epigenetic silencing causing reporter derepression in mouse cells | murine LDR cells, GFP reporter derepression, 30 h | AID 1865 | 280,000 tested, 0.2% active | Potency, µM (series often up to 53.9 µM), without a hit: at the top dose GFP activation, most hits filed as activators; further: potency means the concentration at half of the fitted maximal effect; % of control where 0% means no effect; nearly all actives have a fitted effect of over 60% in size
#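 Murine LDR cells bearing a silenced CMV-driven GFP reporter were exposed to compound for 30 h at 37 C. After PBS washes, GFP-positive cells (20-120 um objects) counted by laser-scanning microplate cytometry.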
# TexasRed fluor: counter-screen for TRb-SRC2 inhibitors: fluorescence interference | TRb/SRC2 Texas Red total fluorescence interference | Potency, µM (highest dose often 106 µM), inactives show at the top dose fluorescence change, negative = quenching | 280,000 tested, 0.29% active | AID 1479; active means well fitted curve in either direction with a large enough effect; inconclusive means small, poorly fitted or top-dose-only effect; further: potency means the concentration at half of the fitted maximal effect; on the % scale 0 is the no-effect control and ±100 the full control effect
#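 Human TRβ ligand-binding domain (0.6 uM) and Texas Red SRC2 peptide (20 nM) in Tris buffer with 1 uM T3 and 5% DMSO were incubated with pinned compound for 5 hr at ambient temperature. Total fluorescence was computed as S + 2P (555/632 nm).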
# The depositor's hits bear a star; ? = inconclusive; / = not tested or not shown; ! = not confirmed by another sample; [ ] = remark or other dose. Unless noted, the call rests on the fitted dose curve; in most records, active means well fitted curve in the direction sought with a large enough effect; inconclusive means small, poorly fitted or top-dose-only effect, or another doubt; inactive means no such curve, though single readings can be large; an effect the other way counts as inactive or inconclusive.
SMILES,TRb SRC2 PPI,CBFb-RUNX1 inh,RGS12 GoLoco inh,Epigenetic reg,TexasRed fluor
COc1ccc(CNC(=O)c2cc(-c3cccs3)nc3ccccc23)c(OC)c1,-10%,/,/,0%,0.022µM*[quencher]
COc1ccc(NC(=O)COC(=O)/C=C/C(=O)OCC(=O)Nc2ccc(OC)c(Cl)c2)cc1Cl,-6%,-8%,8.9µM*,-1%,-1%
COC1=C(OC)C(=O)c2ccccc2C1=O,1%,2%,9%,4%,-2%
COc1ccc(C(=O)Oc2c(CN3CCOCC3)cc(Cl)c3cccnc23)cc1,-2%,-19%,3%,7.1µM*,-5%
Nc1c(C(=O)Nc2ccc(F)cc2)sc2nc(-c3cccs3)cc(C(F)(F)F)c12,-2%,/,/,?,-7%
c1ccc2n[nH]nc2c1,-3%,8%[21.7 µM],16µM*,/,-1%
COC(=O)[C@H](Cc1ccccc1)NC(=O)O[C@@H]1C(=O)c2cc(OC)ccc2O[C@H]1c1cccc(OC)c1,8%,?,2%,0%,-1%
COC(=O)C1=C(C(=O)OC)[C@@H]2N(C)c3ccc(OC)cc3[C@@]23C[C@@H](C(=O)OC)N(S(=O)(=O)c2c(C)noc2C)C3=N1,5%[11.2 µM],-2%[13.1 µM],3%[14.2 µM],/,-3%[11.2 µM]
CCC(=O)NC1=C(NC(C)c2ccccc2)C(=O)c2ccccc2C1=O (centres undefined),-9%,-2%,15%,-3%,1%
CC/C=C\CCOC(=O)c1ccccc1O,-3%[201 µM],/,/,/,-2%[201 µM]
CC1=C(/C=C/C(C)=C/C=C/C(C)=C\C(=O)O)C(C)(C)CCC1,22µM*!,-1%,7%,2%,28µM*![fluorescent]
CCCCC(=O)OCC(=O)[C@]1(O)Cc2c(O)c3c(c(O)c2[C@H](OC2CC(NC(=O)C(F)(F)F)C(O)C(C)O2)C1)C(=O)c1c(OC)cccc1C3=O (some centres undefined),2%,/,3%,/,?
NC(=O)C[N+]1(CC#CC(O)(c2ccccc2)c2ccccc2)CCCC1,0%,-5%,8.9µM*,0%,-5%
CCc1ccc(C2=NN(C(C)=O)C(c3ccco3)C2)cc1 (centres undefined),5%,1%,1%,-2%,-1%
CCCCC(CC)COP(=O)(O)OCC(CC)CCCC (centres undefined),2%[201 µM],/,/,/,0%[201 µM]
C=C(C)C(=O)OCCOCCOCCOC(=O)C(=C)C,0%[201 µM],/,/,/,-1%[201 µM]
Cc1cc(NC(=O)COc2ccc(Cl)cc2Cl)n(-c2ccccc2)n1,-11%,0%,-2%,-1%,-3%
Cc1c2oc3c(C)ccc(C(=O)NC4C(=O)NC(C(C)C)C(=O)N5CCCC5C(=O)N(C)CC(=O)N(C)C(C(C)C)C(=O)OC4C)c3nc-2c(C(=O)NC2C(=O)NC(C(C)C)C(=O)N3CCCC3C(=O)N(C)CC(=O)N(C)C(C(C)C)C(=O)OC2C)c(N)c1=O (centres undefined),-4%,-5%,9%,1%,-1%
CCCCNC(=O)c1ccc(Cc2nc3ccccc3[nH]2)cc1,/,/,/,-2%,/
CCCCC(=O)Nc1sc2c(c1C(=O)OCC)CCC(C=O)=C2Cl,7%,0%,-5%,11µM*,-1%
Nc1cccc2c1C(=O)N(CC(=O)NC13CC4CC(CC(C4)C1)C3)C2=O,7%,18%,8%,0%,-2%
N#C/C(=C\c1ccc(N2CCOCC2)o1)c1nc2ccccc2[nH]1,/,-16%,200%,13µM*,/
Cc1ccccc1Nc1c(-c2cc(Br)ccc2F)nc2ccccn12,-4%,/,/,2%,3.2µM*[quencher]
O=C(Cn1cnc2c(nc3n2CCCCC3)c1=O)Nc1ccc(F)c(Cl)c1,-7%,/,/,6%,18µM*[quencher]
Cc1ccc(N(Cc2cccs2)C(=O)c2ccc(OC(C)C)cc2)cc1,-18%,/,/,-2%,?
SMILES,TRb SRC2 PPI,CBFb-RUNX1 inh,RGS12 GoLoco inh,Epigenetic reg,TexasRed fluor
COC(=O)c1ccc(=O)c2nc3/c(=C/O)c(O)cc(=O)c3[nH]c12,?,/,3%,-2%,25µM*[quencher]
CC(=O)c1c(COC(=O)c2ccc(C)cc2)nc2ccccc2[n+]1[O-],1%,-1%,-3%,0%,-6%
CC/C(C)=N\N=C\c1c(O)n(CC)c2cc(C3=NNC(=O)CC3)ccc12,-6%,0%,33%,0%,-2%
COc1ccccc1NC(=O)C1=C(C)Nc2c(C(=O)Nc3ccc(F)cc3)cnn2C1c1ccc(Cl)cc1 (centres undefined),0%,/,/,-1%,?
CCOc1ccc(C2OC34CCCCC3C(C#N)(C#N)C2(C#N)C(=N)O4)cc1OC (centres undefined),-9%,-5%,1.4µM*,0%,1%
Oc1cc2c(cc1O)[C@H]1c3ccc(O)c(O)c3OC[C@@]1(O)C2,1%,8%[21.7 µM],4µM*!,-1%,-2%
CCC(=O)Nc1cc(-c2nc3ccccc3s2)c(Cl)cc1Cl,-11%,/,/,0%,35µM*[quencher]
CCC(C(=O)O)C1CCC(C)C(C(C)C(O)C(C)C(=O)C(CC)C2OC3(C=CC(O)[C@@]4(CC[C@](C)(C5CC[C@@](O)(CC)C(C)O5)O4)O3)C(C)CC2C)O1 (some centres undefined),7%,25%,28µM*,1%,-3%
COc1cccc([C@@H]2Oc3ccc(Br)cc3C(=O)[C@H]2OC(=O)Nc2ccc(C)c(Br)c2)c1,0%,-10%,-2%,-1%,-1%
COc1ccc(-c2noc(-c3ccc(C)cc3Cl)n2)cc1OC,-7%,/,/,-1%,0.13µM*[quencher]
O=C(Nc1nc(-c2ccccn2)cs1)c1ccc(Cl)s1,-12%,-4%,5%,22µM*,5%
Cc1c(N/N=C(\C#N)C(=O)c2ccccc2)c(=O)n(-c2ccccc2)n1C,-12%,-1%,-1%,3%,2.2µM*[quencher]
O=C(COc1ccccc1)NC(=S)Nc1cccc([N+](=O)[O-])c1,?,-19%,-3%,1%,0.89µM*[quencher]
COc1cccc(C(=O)Nc2nc3nc(C)c(C)c(=O)n3[nH]2)c1,-6%,/,/,-2%,-4%
NC(=O)c1sc2nc3c(c(-c4ccco4)c2c1N)CCCC3,7%,6%,3%,-1%,-4%
COC(=O)c1ccc(O)cc1,0%,11%,-82%,-2%,0%
Cc1cccc(OCC(=O)NCC2(N3CCN(C)CC3)CCCCC2)c1C,-10%,/,/,0%,1259µM*[quencher]
Cc1cc(O)c(-c2ccnc3cc(-c4ccccc4)nn23)cc1Cl,-6%,/,/,2%,11µM*[quencher]
CC(C)N(CC(=O)O)CC(=O)O,/,/,1%[14.2 µM],/,/
CC1CCN(S(=O)(=O)c2nnc(NC(=O)c3cccc(F)c3)s2)CC1,-4%,/,/,13µM*,?
CCN(CC)CCNC(=O)c1ccc(-n2c(-c3ccccc3)cc3c2CCCC3)cc1,-2%,/,/,0%,-7%
CCOC(=O)c1c(C)oc2ccc(NS(=O)(=O)c3ccc(C(=O)O)cc3)cc12,0%,2%,14%,-3%,-2%
CCCCOc1ccc(C2OC34CCCCC3C(C#N)(C#N)C2(C#N)C(=N)O4)cc1 (centres undefined),-13%,3%,25µM*,0%,3%
O=C1c2ccccc2C(=O)c2c(NC3CCCCC3)ccc(Nc3ccc(S(=O)(=O)O)cc3)c21,/,/,3.5µM*,/,/
COc1cccc2cc(-c3nc(-c4ccccc4F)no3)c(=O)oc12,-5%,/,/,4%,-1%
Oc1ccc(CN2CCN(c3ccccc3)CC2)c2cccnc12,7%,?,4%,3.5µM*,-6%
